This is a sample that favours compounds with a hit; in the whole collection about 7.9% have one here.
KB-3-1 cytotox = kills parental KB-3-1 adenocarcinoma cells; 400,000 tested, 1.4% active; KB-3-1 viability, CellTiter-Glo ATP luminescence, 72 h; Potency, µM (highest dose often 46.1 µM), actives largely listed as cytotoxic; AID 1347075; note: % is set by controls: 0 for no effect and ±100 for the full control effect; nearly all actives have a fitted effect of over 60% in size
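72 h, 37 °C compound treatment of KB-3-1 parental cells; CellTiter-Glo added, 10 min, luminescence read. Data corrected against DMSO-only plates and normalized before curve fitting.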
HT1080 IDH1KD tx = toxicity to HT-1080 IDH1 knockdown cells (counter line); HT-1080 IDH1 knockdown viability, ATP luminescence, 48 h; Potency, µM (highest dose often 46.1 µM), inactives show at the highest dose activity, negative = toxicity, actives largely listed as cytotoxic; 360,000 tested, 2% active; AID 686971;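 note: 0% = DMSO wells and -100% = cell-free medium wells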
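In this qHTS, HT-1080 cells depleted of IDH1 are exposed for 48 h at 37 °C to compound titrations. Toxicity is scored from CellTiter-Glo luminescence, with DMSO as full viability and medium alone as none.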
HT1080-NT tox = kills 2HG-producing HT-1080-NT fibrosarcoma cells. 360,000 tested, 1.6% active. AID 686970. HT-1080-NT fibrosarcoma viability, CellTiter-Glo ATP luminescence, 48 h. Potency, µM (titrated, usually from 46.1 µM), for the others: top-dose activity, negative = less viability, hits mostly cytotoxic;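 note: NT is the 2HG producing partner of a matched IDH1 knockdown line; 0% = DMSO-treated cells and -100% = media-only wells without cells; nearly all actives have a fitted effect of over 55% in size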
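Viability of the 2HG-overproducing fibrosarcoma line after 48 hours of compound exposure at 37 degrees C was determined by luminescence with CellTiter-Glo, and concentration-effect curves were then fitted and categorized.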
SW480 rereplic = DNA re-replication induction in SW480 cells | SW480 DNA re-replication, Hoechst DNA content imaging, 48 h | Potency, µM (top dose mostly 46.1 µM), without a hit: at the highest dose re-replication activation, hits mostly activators | 340,000 tested, 1.8% active; note: % of control where 0% means no effect; nearly all actives have a fitted effect of over 55% in size
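First, 250 cells per well were seeded. Next, compound or vehicle (23 nL) was pinned in, plates sat 48 hr at 37 C. Finally Hoechst was added for 40 min before fluorescence scanning.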
MCF10A rereplic = inducers of DNA re-replication in MCF 10A breast cells; MCF 10A DNA re-replication, Hoechst nuclear intensity, 48 h; Potency, µM (series often up to 46.1 µM), without a hit: at the highest dose activity, positive = re-replication, most hits filed as activators; 350,000 tested, 2.9% active; AID 624296; note: % of control where 0% means no effect; nearly all actives have a fitted effect of over 50% in size
KB-V1 cytotox = kills drug-selected multidrug resistant KB-V1 cells | KB-V1 MDR cells viability, CellTiter-Glo, 72 h | Potency, µM (highest dose often 46.1 µM), most hits filed as cytotoxic | 400,000 tested, 3.4% active | AID 1347076; note: % is set by controls: 0 for no effect and ±100 for the full control effect; nearly all actives have a fitted effect of over 60% in size
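qHTS viability screen in drug-selected KB-V1 MDR cells: 72 h compound treatment at 37 degrees C, ATP luminescence end point.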
Starred values were filed as active, the others as inactive; i = inactive; ? = inconclusive; . = no result shown. Calls come from the whole dose curve; as a rule, active = well fitted curve in the direction sought with a large enough effect; inconclusive = small, poorly fitted or top-dose-only effect, or another doubt; inactive = no such curve, though single readings can be large; an effect the other way counts as inactive or inconclusive. Potency is the fitted concentration of half-maximal effect.

SMILES	KB-3-1 cytotox	HT1080 IDH1KD tx	HT1080-NT tox	SW480 rereplic	MCF10A rereplic	KB-V1 cytotox
C=C1[C@@H](O)CN(Cc2ccc(OC)cc2)S1(=O)=O	?	.	.	.	.	i
CC(=O)Nc1ccc(NC(=O)C2Cc3c(-c4cccc(C(C)=O)c4)ccnc3O2)cc1 (stereo not given)	i	-1%	-1%	.	.	i
O=C(CN(Cc1ccccc1)S(=O)(=O)c1ccc(F)cc1)NCCC1=CCCCC1	i	-1%	-1%	-2%	10%	?
COc1cccc(CNC(=O)COC(=O)c2cc([N+](=O)[O-])ccc2N2CCCC2)c1	i	-7%	-3%	-9%	2%	7.3µM*
CCc1nnc(NC(=O)CCC(=O)NCc2ccc(OC)cc2)s1	i	10%	0%	-22%	2%	i
CCN(CC)C(=O)CSc1nc(-c2ccc(C)cc2)nc2c1Cc1c(CO)cnc(C)c1O2	i	.	.	.	.	i
Cc1sc2ncnc(N3CCC(C(=O)Nc4ccccc4C(C)(C)C)CC3)c2c1C	i	-22%	-3%	?	18%	?
CCn1c(C)c(C)c2cc(C(=O)N3CCc4ccccc4C3)ccc21	13µM*	16µM*	?	?	3.7µM*	?
COc1ccc([N+](=O)[O-])cc1N(CC(O)CN1C(=O)NC(C)(C)C1=O)S(=O)(=O)c1ccc(C)cc1 (stereo not given)	i	4%	-1%	.	.	i
Cc1ccc(CN(C(=O)c2ccc([N+](=O)[O-])cc2)c2ccccn2)cc1	i	.	.	.	.	i
Cc1csc(NC(=O)c2cc3c(s2)CCCCC3)n1	i	?	?	12%	16µM*	?
COc1ccc(N2CCN(CC(=O)Nc3cccc(S(=O)(=O)N4CCOCC4)c3)CC2)cc1	?	-1%	-5%	-3%	12%	10µM*
CCOC(=O)N1CCN(c2ncc3c(n2)CC(c2ccccc2O)CC3=O)CC1 (stereo not given)	?	.	.	.	.	18µM*
COc1ccccc1C(=O)NCC(=O)OCC(=O)Nc1cccc(S(=O)(=O)N(C)C)c1	i	12%	2%	-2%	0%	i
COc1ccc(CNc2cccc3[nH]c(C(F)(F)F)nc23)cc1	i	?	?	-5%	43%	i
O=C(CSc1ccc2c(c1)OCCO2)NCCc1ccc(Cl)cc1Cl	i	-2%	0%	-45%	17%	18µM*
C(=C\c1c[nH]c2ccccc12)/c1ccnc2ccccc12	i	.	.	.	.	i
CC(=O)Nc1cccc(NC(=O)CSc2ccc(-c3sc(-c4ccccc4)nc3C)nn2)c1	i	.	.	.	.	i
CCN(CC)c1ccc2c(C)cc(=O)oc2c1	i	.	.	?	26µM*	?
Cc1ccc(CNC(=O)c2cnn3c(C)c(Cc4c(F)cccc4Cl)c(C)nc23)cc1	i	.	.	.	.	i
CCOc1ccc(/C=C/c2[nH]c(=O)[nH]c(=O)c2[N+](=O)[O-])cc1	i	10%	21%	-2%	?	i
Oc1c(CN2CCN(c3ccccc3)CC2)cc(Br)c2cccnc12	?	?	?	18µM*	-2%	i
Cc1cc2c(cc1C)CSC(c1c(O)ccc3ccccc13)SC2	?	?	23µM*	18%	18µM*	i
CC(=O)Nc1ccc(OC2=NS(=O)(=O)c3ccccc32)cc1	i	.	.	.	.	i
COC(=O)c1c(NC(=O)CSc2ncn[nH]2)sc(C)c1C	i	-10%	0%	0%	7%	21µM*
COc1ccc(/C(C)=N\NS(C)(=O)=O)c(OC)c1	i	14%	18%	0.58µM*	-6%	i

Compound activity: PubChem BioAssay, National Center for Advancing Translational Sciences (NCATS)
